Reference: PubChem BioAssay (NCATS)
Records with an inconclusive call do not appear. Activity calls are given as the source filed them. Calls follow the shape of the dose curve; as a rule, active = well fitted inhibition curve with a large enough effect; inconclusive = small, poorly fitted or top-dose-only effect; inactive = no such curve, though single readings can be large or run the other way.

Target: Cytochrome P450 2D6 (Homo sapiens) (UniProt P10635)
Experiment: qHTS Assay for Inhibitors and Substrates of Cytochrome P450 2D6 (AID 891); also: nearly all actives have a fitted effect of over 60% in size
How it was run: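 Human CYP2D6 (5 nM) with 30 uM Luciferin-ME EGE (at Km) in 100 mM KPO4, compound preincubated 10 min, then NADPH regeneration system for 60 min at room temperature. Luciferin read by luminescence; normalized to 1.43 uM quinidine.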
Potency is read from the fitted curve at half-maximal effect.

Sequence of Cytochrome P450 2D6 (Homo sapiens) (P10635 whole entry, looked up): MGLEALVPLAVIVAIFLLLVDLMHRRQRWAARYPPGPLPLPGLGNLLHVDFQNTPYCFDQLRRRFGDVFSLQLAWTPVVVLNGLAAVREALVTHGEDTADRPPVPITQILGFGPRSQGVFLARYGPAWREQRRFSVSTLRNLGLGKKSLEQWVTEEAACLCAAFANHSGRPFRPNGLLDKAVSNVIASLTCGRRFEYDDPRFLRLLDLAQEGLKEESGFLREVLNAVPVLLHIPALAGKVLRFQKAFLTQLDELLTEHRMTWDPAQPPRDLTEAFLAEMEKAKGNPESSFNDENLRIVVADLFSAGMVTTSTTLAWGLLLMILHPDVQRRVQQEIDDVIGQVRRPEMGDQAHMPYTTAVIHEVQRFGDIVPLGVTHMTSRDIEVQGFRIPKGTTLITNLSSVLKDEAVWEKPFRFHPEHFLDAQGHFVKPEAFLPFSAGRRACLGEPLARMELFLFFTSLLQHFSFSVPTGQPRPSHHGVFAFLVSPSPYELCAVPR

Row | SMILES | Potency
1 | Cc1ccccc1-c1nccc(NCc2cccs2)n1 | 2510 nM (active)
2 | FC(F)(F)c1ccccc1-c1ccc2ncnc(NCc3cccnc3)c2c1 | 1580 nM (active)
3 | CN(C)C(=O)c1ccc(-c2cncnc2NCCc2cnc[nH]2)cc1 | 794 nM (active)
4 | c1csc(CNc2ccnc(-c3ccoc3)n2)c1 | 3160 nM (active)
5 | CNc1cc(-c2ccccc2CN(C)C)ncn1 | 631 nM (active)
6 | CCNc1ncc2nc(-c3cc(F)cc(F)c3)c(=O)n(C[C@H]3CCCO3)c2n1 | 158 nM (active)
